From the OligoGym collection
Further: reference of the scale not given here.

The sequences below were run against C7orf11 (assay: pooled miR-30 sensor sort-seq; sequence = guide strand). Details: shRNA.
TTGGCTTATATCCACTACAGAT gave a sensor-assay potency score (higher = more potent) of -1.16. ATATCCACTACAGATACTGGTT was tested, and the sensor-assay potency score (higher = more potent) was -0.708. Sequence TTTGAGTATTGCTGTATTGTTG has a sensor-assay potency score (higher = more potent) of -0.804. TAAATGTTGCAAGTTATCCTAC gave a sensor-assay potency score (higher = more potent) of 0.0898. TTCTTTTTTCTCTAACACGCCC gave a sensor-assay potency score (higher = more potent) of -0.504. TTTTTTCTCTAACACGCCCTGA gave a sensor-assay potency score (higher = more potent) of -0.403. Sequence TTATATCCACTACAGATACTGG has a sensor-assay potency score (higher = more potent) of -1.05. Work on TCCAACTCATTAGACATTCTTT yielded a sensor-assay potency score (higher = more potent) of -1.12. For TCTAATATCAACAATACCTGAT, the sensor-assay potency score (higher = more potent) was 0.0324. For TTTTTCTCTAACACGCCCTGAT, the sensor-assay potency score (higher = more potent) was 0.0567. For TTGAGTATTGCTGTATTGTTGG, the sensor-assay potency score (higher = more potent) was -0.097. TAATTATCCAATCAAAGTCATC was tested, and the sensor-assay potency score (higher = more potent) was -1.65.

What follows are sequences tested against C7orf47 in the same assay as above. Details: shRNA.
Work on TAAAATAGCGTTTCTGGGTCAC yielded a sensor-assay potency score (higher = more potent) of 0.138. ATTCATAAAATAGCGTTTCTGG was tested, and the sensor-assay potency score (higher = more potent) was -0.587. In the case of TTTCTGGGTCACACAAGATGGT, the sensor-assay potency score (higher = more potent) is reported as -1.07. Work on TGGAGATTCATAAAATAGCGTT yielded a sensor-assay potency score (higher = more potent) of -0.725. AAGATGGTCATGTCTGGCCCAG showed a sensor-assay potency score (higher = more potent) of -1.42. TCATAAAATAGCGTTTCTGGGT was tested, and the sensor-assay potency score (higher = more potent) was -0.72. Work on TAGTTTAACACAAAAATACGAA yielded a sensor-assay potency score (higher = more potent) of -0.764. Sequence TAGCGTTTCTGGGTCACACAAG has a sensor-assay potency score (higher = more potent) of -0.834. In the case of TTCTGGGTCACACAAGATGGTC, the sensor-assay potency score (higher = more potent) is reported as -1.8. For TGGGTCACACAAGATGGTCATG, the sensor-assay potency score (higher = more potent) was -1.71. TCACACAAGATGGTCATGTCTG was tested, and the sensor-assay potency score (higher = more potent) was -0.315. Sequence TAACACAAAAATACGAACTAGC has a sensor-assay potency score (higher = more potent) of 0.2.

The sequences below were run against C7orf69 in the same assay as above. Details: shRNA.
TTTGATAGTTTGACAAAACTTG was tested, and the sensor-assay potency score (higher = more potent) was -0.171. Work on TTGTAGAGAAGTCCAGAGTTAA yielded a sensor-assay potency score (higher = more potent) of -1.47. In the case of TTTCCATCCATGACCAACTTTT, the sensor-assay potency score (higher = more potent) is reported as -0.995. For ATAGTTTGACAAAACTTGTAGA, the sensor-assay potency score (higher = more potent) was -0.39. Work on TTGATAGTTTGACAAAACTTGT yielded a sensor-assay potency score (higher = more potent) of -1.4. Work on TAGTTTGACAAAACTTGTAGAG yielded a sensor-assay potency score (higher = more potent) of -0.507. In the case of TTGCTCTGCATTTGATAGTTTG, the sensor-assay potency score (higher = more potent) is reported as -1.46. Sequence AAAACTTGTAGAGAAGTCCAGA has a sensor-assay potency score (higher = more potent) of -0.425. Sequence TGATAGTTTGACAAAACTTGTA has a sensor-assay potency score (higher = more potent) of -0.512. Work on TTCAGCTCTCCTATCCGTGCAA yielded a sensor-assay potency score (higher = more potent) of 0.252. In the case of TTTGCTCTGCATTTGATAGTTT, the sensor-assay potency score (higher = more potent) is reported as -0.51. AAGTCCAGAGTTAAGAACCAGC was tested, and the sensor-assay potency score (higher = more potent) was -0.81.

Each sequence was assayed against C8B in the same assay as above. Details: shRNA.
TTCTACAGTTTGCTTCATCTGA was tested, and the sensor-assay potency score (higher = more potent) was -0.199. Work on TAATATAGTGTTTGCCTCGATC yielded a sensor-assay potency score (higher = more potent) of -0.751. For TTTGCCTACAGACACACCCAGA, the sensor-assay potency score (higher = more potent) was -0.947.
